VHR inh color: blocks the human dual specificity phosphatase VHR1; 50,000 compounds, 0.7% hits; recombinant VHR phosphatase, colorimetric substrate read-out; inhibition, % at 20 µM; in the data active = inhibition above about 60%
Target sequence (P51452 whole entry, looked up): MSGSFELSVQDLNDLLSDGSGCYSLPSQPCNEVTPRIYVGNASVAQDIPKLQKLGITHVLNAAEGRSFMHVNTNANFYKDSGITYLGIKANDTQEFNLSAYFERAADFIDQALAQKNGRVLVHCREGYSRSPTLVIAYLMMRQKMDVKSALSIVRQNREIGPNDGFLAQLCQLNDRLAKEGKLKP
An asterisk follows results filed as active. The entries come from a sample that favours hits as a whole.

SMILES | VHR inh color
Clc1ccc(C=NN2CCN(Cc3ccccc3)CC2)cc1Cl | -4
CC1=C(C)CC2C(=O)N(c3ccc(-c4ccc([N+](=O)[O-])cc4)cc3)C(=O)C2C1 (configuration not stated) | -16
Cn1c(=O)c2c([nH]c(=S)n2Cc2ccc(Cl)c(Cl)c2)n(C)c1=O | 114*
COc1ccc(S(=O)(=O)Nc2cccc3ccccc23)cc1Br | -10
CC1(C)CC(=O)C2=C(C1)Nc1ccccc1NC2c1coc2ccccc2c1=O (configuration not stated) | 3
CC1CCc2c(sc(NC(=O)c3ccccc3Cl)c2C(=O)Nc2ccccc2Cl)C1 (configuration not stated) | -18
O=C(NC(NC(=S)Nc1ccc(Cl)c(Cl)c1)C(Cl)(Cl)Cl)c1cccc([N+](=O)[O-])c1 (configuration not stated) | 33
COCCOC(=O)c1ccc(NC(=O)COc2cc(C)c(Cl)c(C)c2)cc1 | 3
Cc1ccc(N2NC(=O)/C(=C\c3ccco3)C2=O)cc1C | -13
Cc1cccc(N2C(=O)NC(=O)/C(=C\c3ccc(-c4ccccc4C(=O)O)o3)C2=O)c1 | -4
Cc1ccc(S(=O)(=O)Oc2cccc(/C=C3/SC(=S)N(Cc4ccccc4)C3=O)c2)cc1 | 108*
Cc1ccc(C)n1-c1cccc2cccnc12 | 22
CCOc1cc(C2Nc3cc(C)c(C)cc3NC3=C2C(=O)CC(C)(C)C3)cc([N+](=O)[O-])c1O (configuration not stated) | 118*
CCC1=NN2C(=N)/C(=C/c3ccc(-c4cc(Cl)ccc4Cl)o3)C(=O)N=C2S1 | 0
O=C1N=c2ccc(Cl)cc2=C1c1sc(=S)n(Cc2ccco2)c1O | 68*
CCC1CCc2c(sc(NC(=O)c3cccs3)c2C(N)=O)C1 (configuration not stated) | -13
O=C(O)CCCN1C(=O)/C(=C/C=C/c2ccccc2)SC1=S | 3
O=C(O)C1C2C=CC(C3CC23)C1C(=O)NCc1ccccc1 (configuration not stated) | -7
O=C(O)C(Cc1ccccc1)N1C(=O)/C(=C/C=C/c2ccccc2)SC1=S (configuration not stated) | 92*
COc1cc(OC)cc(C(=O)Nc2sc3c(c2C(N)=O)CCC(C)C3)c1 (configuration not stated) | 25
CCN(CC)S(=O)(=O)c1ccc(NC(=S)Nc2ccccc2)cc1 | -7
Cn1c(=O)c2cc(C#N)c(N)nc2n(C)c1=O | -17
CCOc1ccccc1C1Nc2ccccc2NC2=C1C(=O)CC(c1ccc(OC)c(OC)c1)C2 (configuration not stated) | 44
CCc1c(C)sc(NC(=O)c2cccnc2)c1C(N)=O | -1
COc1ccc(O)c(/C=N/c2nc3ccccc3[nH]2)c1 | -30
SMILES | VHR inh color
CCOC(=O)C1=NNC(C(=O)c2ccccc2)C1c1cccc(Br)c1 (configuration not stated) | 37
CC(C)CNC(=O)CCCOc1ccc(Cl)cc1Cl | 6
Nc1ccc(Oc2ccc(N)c(N)c2)cc1N | 75*
O=c1/c(=C\c2ccc(-c3cccc(Cl)c3)o2)sc2nc3ccccc3n12 | -6
CCOc1ccc(Nc2nc(-c3sc(NC(=O)CC)nc3C)cs2)cc1 | 4
COc1ccccc1C=C1C(=O)NC(=S)N(c2ccccc2F)C1=O | 9
Cc1ccc(C(=O)O)cc1N1C(=O)c2ccc(C(=O)O)cc2C1=O | -50
CCN(CC)CCSc1nc2sc3c(c2c(=O)n1-c1ccc(C)cc1)CCCC3 | 27
CCOc1ccc(Nc2nc(-c3c(C)nc4cc(C)ccn34)cs2)cc1 | 88*
COc1ccccc1-c1cc(C(=O)O)c2ccccc2n1 | 11
CC1(C)CC(=O)c2nc(NC(=O)Cc3ccc(Cl)cc3)ncc2C1 | -3
CCOC(=O)c1c(NC(=O)c2cccc(OC)c2)sc(C(=O)Nc2ccccc2F)c1C | 115*
CCCCOC(=O)CCCN1C(=O)S/C(=C\c2ccccc2)C1=S | 3
COc1cccc(/C=C2/C(=O)NC(=O)N(c3cc(C)cc(C)c3)C2=O)c1O | -8
Cc1sc(NC(=O)/C=C\C(=O)O)nc1-c1ccccc1 | -4
COc1cc([N+](=O)[O-])ccc1NC(=O)COc1cc(C)ccc1C(C)(C)C | 0
O=C(O)c1cc(-c2cccc([N+](=O)[O-])c2)nc2ccccc12 | -13
COc1ccc(-c2ccc(/C=C3/C(=O)NC(=O)N(c4ccccc4)C3=O)o2)c([N+](=O)[O-])c1 | 81*
O=C1C2C(c3ccc([N+](=O)[O-])cc3)OC3(C(=O)c4ccccc4C3=O)C2C(=O)N1c1ccc(Cl)cc1 (configuration not stated) | -12
CCOc1ccc(N2C(=O)NC(=O)/C(=C\c3ccc(I)o3)C2=O)cc1 | 20
COc1ccccc1C/C(N)=N/OC(=O)c1ccco1 | 96*
CC(/C=C/c1ccco1)=N\Nc1nnc2c(n1)[nH]c1ccccc12 | -14
O=C1NC(=S)N(c2cccc(Cl)c2)C(=O)/C1=C\C=C\c1ccccc1[N+](=O)[O-] | 88*
CN1CCN(CCCNc2c([N+](=O)[O-])c(=O)sc3ccccc23)CC1 | 4
O=C(O)CSCC(NC(=S)Nc1ccccc1)C(=O)O (configuration not stated) | -4
SMILES | VHR inh color
COC(=O)CN1C(=O)/C(=C\c2ccc(C)cc2)SC1=S | 13
O=C(COc1ccc(Cl)cc1)Nc1nc(-c2ccc(Cl)cc2)cs1 | 2
CC1CCN(C2=NC(=O)/C(=C/c3ccc(N(C)C)cc3)S2)CC1 | 20
CCC(C)NC(=O)C(=O)NCCc1ccccc1 (configuration not stated) | -23
COc1cccc(NC(=O)c2cccc(C(F)(F)F)c2)c1 | -9
COc1cccc(/C=C2\SC(=O)N(c3ccc(Cl)cc3)C2=O)c1O | -31
CCOC(=O)c1c(NC(=O)c2ccco2)sc2c1CCC(CC)C2 (configuration not stated) | 73*
COc1ccc(C2=C/C(=C3\OC(=O)c4ccccc43)C(=O)O2)cc1 | 42
COC(=O)c1sc(NC(=O)CCCOc2ccc(Cl)cc2Cl)c(C(=O)OC)c1C | -12
O=C1/C(=C/c2ccc(Cl)cc2)SC(=S)N1CCc1ccccc1 | -11
COc1cc(/C=N/N2C(=O)C3C4C=CC(C4)C3C2=O)cc(I)c1O (configuration not stated) | -44
CC1(C)CC(=O)C(=C2C=C(c3ccccc3)OC(c3ccccc3)=C2)C(=O)C1 | -20
Nc1ccc(Oc2ccc(N)cc2)cc1 | 10
Cc1cc(OCCOc2ncnc3ccccc23)ccc1Cl | 15
CCN(CC)C(=O)c1sc(NC(=O)c2cc(Cl)ccc2Cl)c(C#N)c1C | -14
Cc1cc(/C=C2/SC(=O)NC2=O)c(C)n1-c1cccc(Cl)c1 | -3
O=C1NC(=S)/C(=C\c2ccc(-c3ccc([N+](=O)[O-])cc3)o2)S1 | 100*
COc1cc(C(=O)Nc2c(C)cc(C)c(NC(=O)c3cc(OC)c(OC)c(OC)c3)c2C)cc(OC)c1OC | -30
CC(=O)c1ccc(NC(=O)CCCC(=O)OCC(F)(F)C(F)F)cc1 | -20
CN(C)c1ccc(/C=C/C=N/N=c2\sc3ccccc3n2C)cc1 | 13
COc1ccc(C(=O)/C=C\Nc2ccc(Cl)cn2)cc1 | 32
CCSc1nnc(NC(=O)c2ccc(Br)o2)s1 | -13
O=C1C2C(C(=O)N1c1cccc(Cl)c1)N1CCCN1C2c1ccccc1 (configuration not stated) | -7
CCOc1ccc(C2Nc3ccccc3NC3=C2C(=O)CC(c2ccc(OC)cc2)C3)cc1 (configuration not stated) | -5
Cc1ccc(N(CC(=O)Nc2cccc3ccccc23)S(=O)(=O)c2ccc(F)cc2)cc1 | -43
Cc1nn2c3ccccc3n(C)c2c1C(=O)NN | -38
O=[N+]([O-])c1ccc(N2CCNCC2)cc1NCCOc1ccccc1 | -16
CCc1ccccc1NC(=O)C1CC2CCC1C2 (configuration not stated) | -9
O=C(/C=C/c1ccco1)NCc1ccc2c(c1)OCO2 | -3

Source: PubChem BioAssay (Sanford-Burnham Center for Chemical Genomics)
